The campaign covered roughly 320,000 compounds. About 7,600 (2.4%) were called active. Another 3% or so got no clear call; they are omitted. This is one part of a sample in which actives are shown more often than they occur. The call rests on the fitted dose curve; in most records, active means well fitted activation curve with a large enough effect; inconclusive means small, poorly fitted or top-dose-only effect; inactive means no such curve, though single readings can be large or run the other way.
Assay: qHTS Assay for NPC1 Promoter Activators; further: nearly all actives have a fitted effect of over 60% in size;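 on activation: reporter is driven by a mutant NPC1 promoter; % of control where 0% means no effect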
Conditions: Huh7 NPC1 promoter luciferase reporter, 24 h; series mostly up to 9.22 µM; activation: at the top concentration
Summary of the method: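 Huh7 reporter cells (NPC1 promoter driving luciferase) are dosed with compound for 24 h at 37 °C, 5% CO2; luciferase detection reagent is then added and luminescence measured after 10 min at ambient temperature.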
Potency means the concentration at half of the fitted maximal effect.

| SMILES | activation | Potency |
| --- | --- | --- |
| c1ccc(-c2cc(-c3ccccc3)[nH]n2)cc1 | 26.3% (inactive) | – |
| Cn1c(-c2ccc(F)cc2)cc2onc(-c3ccccc3Cl)c2c1=O | – | 1580 nM (active) |
| O=C(Nc1ccc(C(F)(F)F)cc1)c1cccc(-n2cnnn2)c1 | -7.93% (inactive) | – |
| Cc1ccnc(N2C(=O)c3ccc([N+](=O)[O-])cc3C2=O)c1 | -0.192% (inactive) | – |
| Cc1ccccc1-c1cc(C(=O)NCC2CC2)n(CC2CC(c3cccnc3)=NO2)n1 (stereo not drawn) | -0.342% (inactive) | – |
| c1cnc(Nc2nc(-c3ccc4ccccc4c3)cs2)nc1 | – | 282 nM (active) |
| CCN(CC)S(=O)(=O)c1ccc(N2CCOCC2)c(NC(=O)C(C)Oc2ccc(F)cc2)c1 (stereo not drawn) | -6.62% (inactive) | – |
| CCn1nc(C(=O)Nc2ccc(N3CCOCC3)cc2)c2ccccc2c1=O | 5.27% (inactive) | – |
| CN(C(=O)CSc1nnc(C2CC2)n1C)C1CCCc2ccccc21 (stereo not drawn) | -0.553% (inactive) | – |
| COCCn1c(=NC(=O)c2ccccc2[N+](=O)[O-])sc2cc(S(C)(=O)=O)ccc21 | 22.9% (inactive) | – |
| CC12CCC(C(=O)N3CCN(c4ncccn4)CC3)(c3nc4ccccc4nc31)C2(C)C (stereo not drawn) | -0.0128% (inactive) | – |
| O=C(CSc1nc2ccccc2[nH]1)Nc1nc(-c2ccccc2)c(-c2ccccc2)o1 | -1.2% (inactive) | – |
| O=C(NNC(=O)c1cc(S(=O)(=O)N2CCCCC2)ccc1Cl)c1ccccc1O | 5.13% (inactive) | – |
| CCN(CC)CCn1c2c(c(SCC(=O)Nc3nc4ccccc4s3)nc1=O)CCCC2 | 0.104% (inactive) | – |
| CCOC(=O)c1cc2c(nc1NC(=S)Nc1ccccc1)CC(C)(CC)OC2 (stereo not drawn) | 0.619% (inactive) | – |
| CC(c1ccccn1)N(C)C(=O)c1ccc2nc(Cc3cccc(Cl)c3)oc2c1 (stereo not drawn) | – | 3980 nM (active) |
| Cc1cccc(-n2ncc(Cl)c(Cl)c2=O)c1 | -43.6% (inactive) | – |
| CCN1CCN(C(=O)CSc2ccc(C)cc2)CC1 | 29.7% (inactive) | – |
| Cn1c(NC(=O)c2ccccc2)nc2ccccc21 | – | 2820 nM (active) |
| Cc1ccc(C(=O)CNc2ccc(F)cc2)cc1 | -1.15% (inactive) | – |
| O=c1c2ccccc2ncn1/N=C/c1ccccc1 | – | 1000 nM (active) |
| COc1cc(OC)cc(-c2nc(=S)n3ccsc3n2)c1 | 9.02% (inactive) | – |

| SMILES | activation | Potency |
| --- | --- | --- |
| C/C(=N\O)C1(C)N(O)C(C)(C)C(c2ccc(Br)cc2)=[N+]1[O-] (stereo not drawn) | 0.405% (inactive) | – |
| O=C(COC(=O)Cc1ccc(Br)cc1)Nc1ccc(N2CCOCC2)cc1 | -1.47% (inactive) | – |
| O=C(c1ccc(F)cc1)n1c(=S)nc2ccccn21 | – | 355 nM (active) |
| COc1cc(CN2CCC(C(N)=O)CC2)ccc1OCc1ccccc1 | – | 3980 nM (active) |
| Cc1ccc(S(=O)(=O)NCCC(=O)NCc2ccc(Cl)cc2)cc1C | -0.223% (inactive) | – |
| COc1ccc(C(=O)NCCSc2ccccc2C)cc1 | – | 1260 nM (active) |
| CC(=NCc1ccco1)C1=C(O)c2ccccc2C1=O | 8.33% (inactive) | – |
| CCCCN(CC(=O)Nc1cccc(S(=O)(=O)N2CCCC2)c1)Cc1nc2ccccc2c(=O)[nH]1 | -6.05% (inactive) | – |
| Cc1ccc(C)c(NC(=O)c2ccc3nccnc3c2)c1 | 17.9% (inactive) | – |
| COc1cc(OC)cc(C(=O)NNC(=O)CCOc2ccccc2OC)c1 | -0.0783% (inactive) | – |
| NS(=O)(=O)c1ccc2nc(NC(=O)CS(=O)(=O)c3ccc(F)cc3)sc2c1 | 1.23% (inactive) | – |
| CCSc1ccccc1C(=O)Nc1ccc2c(c1)OCO2 | 7.76% (inactive) | – |
| Cc1ccc(C(=O)CSc2nc3ccccc3c(=O)n2N)o1 | – | 3980 nM (active) |
| CC(C)c1cc(C(N)=O)c(NC(=O)c2cccc(COc3ccc(Br)cc3)c2)s1 | – | 2820 nM (active) |
| CCOc1ccc2oc(C(=O)N(CC)CC(=O)Nc3ccc(NC(C)=O)cc3)c(C)c2c1 | 5.68% (inactive) | – |
| Cc1ccc(C(=O)CN2C(=O)NC3(CCOc4ccccc43)C2=O)s1 (stereo not drawn) | 1.36% (inactive) | – |
| CC(=O)c1cc(C#N)c(N2CC(C)OC(C)C2)nc1C (stereo not drawn) | 0.589% (inactive) | – |
| Cc1ccc(NC(=O)CNCc2ccccn2)cc1S(=O)(=O)N(C)C | 10.9% (inactive) | – |
| COc1cccc(-c2nc3cc(C)ccc3o2)c1 | – | 3160 nM (active) |
| CC(NCc1ccccc1OC1CCCC1)c1ccccc1 (stereo not drawn) | -1.56% (inactive) | – |
| CC(C)(C)OC(=O)N[C@H](C(=O)OC(C)(C)C)c1ccc(Br)cc1 | -2.22% (inactive) | – |
| O=C(Nc1ccccc1F)c1ccc(S(=O)(=O)N2CCCCCC2)cc1 | 13% (inactive) | – |

| SMILES | activation | Potency |
| --- | --- | --- |
| CCN(C(=O)CSc1nc(N)cc(=O)[nH]1)C1CCS(=O)(=O)C1 (stereo not drawn) | 0.992% (inactive) | – |
| COc1ccc(-c2nnc3n2CCCCC3)cc1 | -1.97% (inactive) | – |
| COc1ccc(N2C(=O)/C(=C\c3ccco3)N=C2SCC(N)=O)cc1Cl | -3.08% (inactive) | – |
| O=C(CNC(=O)c1ccccc1F)c1ccc(Br)cc1 | – | 398 nM (active) |
| c1ccc(-n2nc3ccccc3n2)cc1 | -1.19% (inactive) | – |
| O=C(COC(=O)C1(c2ccc(F)cc2)CCCC1)N1CCNC1=O | 0.411% (inactive) | – |
| N/C(=N\OC(=O)c1ccc([N+](=O)[O-])cc1)c1ccccn1 | – | 355 nM (active) |
| O=C(Nc1ccn(Cc2ccccc2)n1)c1cccc(F)c1 | – | 3980 nM (active) |
| CCOc1cc(CN2CCN(C(=O)CC(C)C)CC2)ccc1OC | -0.87% (inactive) | – |
| C/C(=N\NC(=O)c1cccnc1)c1ccc(-c2ccccc2)cc1 | 2.31% (inactive) | – |
| Nc1ccn(C2CC(O)C(CO)O2)c(=O)n1 (stereo not drawn) | -1.6% (inactive) | – |
| N#Cc1ccc(C2=CC(=O)C[C@H](c3ccc(Cl)cc3)C2)cc1 | 7.18% (inactive) | – |
| COc1ccccc1C(=O)Nc1ccc(C)c(S(=O)(=O)N2CCCCC2)c1 | -2.07% (inactive) | – |
| Nc1nonc1C(=O)NCCc1ccccc1 | -0.723% (inactive) | – |
| Cc1cc(C)nc(N2CCC(C(=O)Nc3ccc4c(c3)OCCO4)CC2)n1 | -3.44% (inactive) | – |
| C=CCn1cc(-c2cccc(C(F)(F)F)c2)cc(C#N)c1=O | 1.99% (inactive) | – |
| COCc1c(C(=O)OCC(=O)Nc2ccc(OC(F)F)cc2)oc2ccccc12 | -1.32% (inactive) | – |
| COC(=O)CSc1nc(C)c2ccc(OC)cc2n1 | -0.564% (inactive) | – |
| Cn1c(N)c(C(=O)COC(=O)COc2ccc(Cl)cc2)c(=O)n(C)c1=O | -2.38% (inactive) | – |
| COc1ccc(Cc2nc3ccc(C(=O)NCC4CCOCC4)cc3o2)cc1OC | 10.3% (inactive) | – |
| Cc1ccc(SCCSc2ncccn2)cc1 | – | 1260 nM (active) |
| O=C(COc1ccccc1O)NC1CCCC1 | -2.53% (inactive) | – |

| SMILES | activation | Potency |
| --- | --- | --- |
| O=C(CCNC(=O)c1ccc(Br)cc1)NCCCc1ccccc1 | 0.35% (inactive) | – |
| C=C(C)C(=O)Nc1cccc(C2=NOC3(C2)C[C@H](C(N)=O)N(C(=O)C(c2ccccc2)c2ccccc2)C3)c1 (stereo partly drawn) | -5.61% (inactive) | – |
| O=C(CSc1nc2[nH]c(=O)[nH]c(=O)c2s1)Nc1cccc(F)c1 | -6.24% (inactive) | – |
| COc1ccc(CS(=O)/C(Cl)=C(/Cl)C(=O)Nc2ccc(OC)nc2)cc1 (stereo not drawn) | -23.3% (inactive) | – |
| O=C(CCNC(=O)c1ccccc1Cl)NCc1ccco1 | -2.81% (inactive) | – |
| CC(C)[C@@H](C(=O)O)N(Cc1cccc(CN([C@H](C(=O)O)C(C)C)S(C)(=O)=O)c1)S(C)(=O)=O | 0.257% (inactive) | – |
| O=S(=O)(c1cccs1)N1CCN(CCOc2ccccc2)CC1 | 1.21% (inactive) | – |
| CCN(c1ccccc1)S(=O)(=O)c1cccc(C(=O)NCc2ccccc2CN2CCOCC2)c1 | -1.7% (inactive) | – |
| CCCCCOC(=O)NCCOC(=O)Nc1ccc(C(=O)OCC)cc1 | -4.44% (inactive) | – |
| CSc1ccccc1C(=O)OCC(=O)N1CCN(C(C)=O)CC1 | -1.56% (inactive) | – |
| COCCNc1nnc(SCC(=O)NNC(=O)c2ccco2)s1 | -0.171% (inactive) | – |
| O=C(NCCS(=O)(=O)NCc1ccc(F)cc1)c1ccccc1 | 2.14% (inactive) | – |
| COc1ccccc1CC(=O)Nc1ccc(F)cc1F | 1.66% (inactive) | – |
| CN(CC(=O)Nc1ccc(Cl)c(C(F)(F)F)c1)C(=O)CCC(=O)c1ccccc1 | -3.21% (inactive) | – |
| NC(=O)NC(CC(=O)NNC(=O)c1ccccn1)c1ccc(Cl)cc1 (stereo not drawn) | -0.18% (inactive) | – |
| COc1ccc(-c2csc(Nc3ccccn3)n2)cc1 | – | 631 nM (active) |
| COc1cc([N+](=O)[O-])ccc1NC(=O)COC(=O)CCOc1ccc(C)cc1 | -18.1% (inactive) | – |
| Cc1ccccc1CSCC(=O)NC(=O)NC(C)(C)C | -3.16% (inactive) | – |
| FC(F)Oc1ccccc1C1CC(c2ccc(Br)s2)Nc2ncnn21 (stereo not drawn) | -3.94% (inactive) | – |
| O=C(CNC(=O)c1ccccc1)NCC(=O)OCC(=O)c1ccccc1 | -2.12% (inactive) | – |
| Cc1ccc(S(=O)(=O)NCCNC(C)c2ccc(Br)cc2)cc1 (stereo not drawn) | -5.06% (inactive) | – |
| Cc1ccc(-c2nc3ccccc3[nH]2)cc1N | – | 1580 nM (active) |

| SMILES | activation | Potency |
| --- | --- | --- |
| C/C(=N\NC(=O)OC(C)(C)C)c1ccc[nH]1 | – | 2820 nM (active) |
| CCN(CC(=O)Nc1c(F)cccc1F)C(=O)c1ccc(-c2ccc(C(C)=O)cc2)o1 | -3.93% (inactive) | – |
| O=C1CC[C@H](O)CCN1[C@H](CSc1ccc(Br)cc1)Cc1ccccc1 | -5.67% (inactive) | – |
| O=C1N/C(=N\N=C\c2ccco2)SC1Cc1ccc(F)cc1 (stereo not drawn) | -12.3% (inactive) | – |
| N#Cc1nc(Cc2cccc3ccccc23)oc1NCc1ccc2c(c1)OCO2 | -0.949% (inactive) | – |
| COc1cccc2cc(C(N)=O)/c(=N\NC(=O)c3ccccc3)oc12 | – | 2820 nM (active) |
| Cc1nc(NC(=O)c2ccc3c(c2)OCCO3)ccc1Br | – | 1000 nM (active) |
| CCOc1ccc(/C=N/Nc2nncc(-c3ccccc3)n2)cc1OC | 0.357% (inactive) | – |
| CN(C)S(=O)(=O)c1ccc(C(=O)NCC2(N3CCOCC3)CCCCC2)cc1 | -6.14% (inactive) | – |
| Cc1cc(C)cc(NC(=O)C(c2ccccc2)N2CCN(CC(=O)N3CCCC3)CC2)c1 (stereo not drawn) | -2.46% (inactive) | – |
| O=[N+]([O-])c1cc(S(=O)(=O)NCCc2ccccn2)ccc1Cl | -0.0808% (inactive) | – |
| Cc1ccc(C)c(NC(=O)COC(=O)CSc2ccccc2)c1 | 0.0646% (inactive) | – |
| COc1ccc(OCCCC(=O)NCCc2ccccc2)cc1 | 0.654% (inactive) | – |
| O=C(Nc1ccc2c(c1)OCCO2)C1CCCC1 | 21.2% (inactive) | – |
| O=C(/C=C(O)/C=C/c1ccc(O)cc1)/C=C/c1ccc(O)cc1 | -3.04% (inactive) | – |
| O=c1c(Cl)c(NC2CC2)cnn1-c1ccccc1 | 18.8% (inactive) | – |
| NC(=O)Cc1ccc2sc(-c3ccccc3)nc2c1 | – | 3550 nM (active) |
| Cc1ccc(S(=O)(=O)Nc2nc(CN3CCOCC3)nc3sc(C)c(C)c23)cc1 | -3.18% (inactive) | – |
| O=C(CSC(=S)N1CCOCC1)c1ccccc1 | – | 501 nM (active) |
| Cc1ccc(C(=O)/C=C/Nc2ccc(S(=O)(=O)Nc3onc(C)c3C)cc2)cc1 | 5.8% (inactive) | – |

From PubChem BioAssay AID485313 (National Center for Advancing Translational Sciences (NCATS), 2010)
